# In the supplement of paper PMC3334620:
# Over roughly 33,000 sequences, “E-score (-0.5 to 0.5)” has its median near -0.054; the highest 2% begin near 0.35. Shown is part of a subset that was picked to be rich in the highest values.
# Biological target: T1, Stb5 (UniProt P38699)
# T1 sequence: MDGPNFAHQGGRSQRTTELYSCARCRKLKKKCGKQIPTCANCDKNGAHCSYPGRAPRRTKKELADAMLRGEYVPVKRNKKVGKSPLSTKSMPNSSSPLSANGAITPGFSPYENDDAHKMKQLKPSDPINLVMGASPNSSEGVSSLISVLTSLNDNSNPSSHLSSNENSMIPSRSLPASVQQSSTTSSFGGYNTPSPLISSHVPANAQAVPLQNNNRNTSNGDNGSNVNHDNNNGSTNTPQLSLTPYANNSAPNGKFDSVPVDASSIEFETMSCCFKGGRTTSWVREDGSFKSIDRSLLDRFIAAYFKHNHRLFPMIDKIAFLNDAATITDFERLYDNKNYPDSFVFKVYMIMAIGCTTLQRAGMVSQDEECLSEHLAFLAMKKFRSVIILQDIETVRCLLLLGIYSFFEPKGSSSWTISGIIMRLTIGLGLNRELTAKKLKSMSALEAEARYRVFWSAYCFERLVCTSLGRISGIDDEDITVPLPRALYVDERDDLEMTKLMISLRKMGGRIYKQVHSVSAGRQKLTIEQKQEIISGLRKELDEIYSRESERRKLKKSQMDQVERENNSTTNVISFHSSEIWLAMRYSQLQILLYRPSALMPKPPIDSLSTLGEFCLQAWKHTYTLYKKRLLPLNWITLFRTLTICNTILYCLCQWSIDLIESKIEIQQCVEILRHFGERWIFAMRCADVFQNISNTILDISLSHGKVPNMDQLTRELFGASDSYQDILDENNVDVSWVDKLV
# Assay: PBM E-score (8-mer binding enrichment) (E-score (-0.5 to 0.5)); higher = stronger / more preferred TF binding
# Details: protein concentration: 200 nM; construct: GST-full length
# Procedure: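 Universal 'all 10-mer' protein binding microarrays (Agilent AMADID 015681) probed with GST-tagged S. cerevisiae TFs (full-length or DBD) made by in vitro transcription/translation (PURExpress), about 100-200 nM. Bound TF was detected with fluorescent anti-GST. Each ungapped 8-mer (which stands for itself and its reverse complement) is scored by the PBM enrichment score (E-score), a modified Wilcoxon-Mann-Whitney statistic from -0.5 to +0.5, computed with the Universal PBM Analysis Suite. Scale: above 0.35 generally sequence-specific binding.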
row,Sequence,PBM E-score
1,CAACTCCG,0.342
2,ACGTCCGA,0.333
3,ACCGCCGC,0.383
4,CCCCGCAC,0.236
5,CCGCCGTA,0.381
6,CCCTCGAA,-0.222
7,ACCGGTGC,0.377
8,AGACGCCG,0.399
9,GGGGGGTA,0.0523
10,TCGTGGAA,0.00034
11,TACTCCGA,0.234
12,AGGAGCAT,-0.255
13,GGCAGCTA,-0.0896
14,AGCCCCCG,0.173
15,CCATTGCG,0.116
16,ACGGGGCA,0.159
17,ACATCCGC,0.339
18,AGGGTATA,0.217
19,CGGTATCC,0.211
20,CTTTGACA,-0.135
21,GCCACCGC,0.335
22,AGCGATGA,0.0899
23,ATAAGCCA,-0.107
24,CATCGACG,0.0157
25,ACGCCCGC,0.28

row,Sequence,PBM E-score
1,ACGGTACC,0.283
2,AGCATCGG,0.214
3,CTCTTGAC,-0.182
4,AACGACAG,-0.205
5,CAGTTCCG,0.0961
6,ATGCCCGG,0.318
7,GGTCGGAA,0.251
8,CGGCCTCC,0.129
9,CGCATCTC,-0.00684
10,ACCAAGCA,-0.0711
11,AACTCATC,-0.116
12,ATTGCATA,-0.0781
13,CGGACTAA,0.428
14,CGTCGGGC,0.361
15,CTCCGACA,0.366
16,CACTCCGA,0.242
17,GGGTTTAA,0.398
18,AGGCGGGG,0.38
19,AGCGATGC,-0.112
20,AGCCCGAT,0.328
21,ATTATCCG,0.359
22,TAGCTTCA,-0.214
23,GGCGAGTA,-0.101
24,AAGAACCG,0.262
25,ATACCGTC,0.357

row,Sequence,PBM E-score
1,ACCGCGGT,0.39
2,AAACCGTG,-0.0899
3,CACCGATA,0.351
4,CTAAGACC,0.22
5,TACCCCCA,-0.114
6,TAGGTCCA,-0.0733
7,AATCCCCT,-0.165
8,CGCACTTA,0.368
9,ACCACCCT,-0.168
10,GGATTGAC,-0.0821
11,CCCGTTTA,0.188
12,GAACCTTC,-0.201
13,CGCACTTC,0.0228
14,ACGCTGCT,-0.0899
15,ACGTCATC,-0.115
16,AACATCCG,0.359
17,AAGACCGT,0.382
18,CGGTATTA,0.472
19,ATCTGGCC,0.0703
20,CTACGAGA,-0.102
21,AGACGCCC,0.0667
22,AGCACCCG,0.153
23,CACGTCAG,-0.163
24,CGGAGTCA,0.391
25,CAGAATCC,-0.0711

row,Sequence,PBM E-score
1,GCCCCGAA,0.198
2,ACCGCCCT,0.268
3,ATAAATCG,0.0618
4,AAAGCCCG,0.457
5,AGTTGCTG,-0.167
6,CCTCCATC,-0.18
7,ATGCACTA,-0.0627
8,CCCGACTA,0.312
9,CACTGTAG,-0.25
10,CCCCGATC,0.374
11,CGAGGCTA,-0.0771
12,CAGGCATG,-0.111
13,ATCCGGAC,0.258
14,TGGTGACA,0.0421
15,ACCTGGAG,-0.133
16,AACACTGT,-0.22
17,ACACTATG,-0.13
18,CCCAAGGA,-0.0196
19,CTCGTTTC,-0.214
20,AATCCCCG,0.452
21,AAGAATAA,0.0987
22,AGGCTCTC,-0.369
23,CGTAGTAC,0.0304
24,AGTCAAAA,-0.00563
25,AAATCCCA,-0.156

row,Sequence,PBM E-score
1,GAGCAATA,-0.118
2,AACGGAGT,0.378
3,ATTCCGGA,0.115
4,CGCGGTTA,0.37
5,AAGCGCCT,0.0194
6,ATACCCCG,0.392
7,GCCGCCGC,0.391
8,CCATGGCA,-0.0516
9,GCCGCAAA,0.182
10,ATTCACAC,-0.136
11,AAAAAGAA,0.175
12,GCGCCGCA,0.268
13,AGGCGGAG,0.356
14,CAGGCCGA,0.153
15,ATCTCCGC,0.406
16,GCGGCTAC,0.192
17,ATGCCTTA,-0.338
18,ATCTCCGG,0.423
19,CACGCCGG,0.268
20,AAGTTGGT,-0.133
21,AATTGGCG,0.063
22,AACTCCCT,-0.0261
23,CGTGCCGA,0.212
24,ACCTGACA,-0.145
25,GTCGGATA,0.371

row,Sequence,PBM E-score
1,CTGTCGGA,0.349
2,TCTGAGCA,-0.254
3,ACGGAGCG,0.299
4,CAAACACA,-0.126
5,AGAACTTA,-0.169
6,AAGCCCTG,-0.101
7,GCAGAGTA,-0.202
8,GACAACTA,-0.06
9,ACACGGTA,0.144
10,GAAGGGGC,-0.11
11,CTATCTCC,0.235
12,CGCCGACG,0.395
13,TAGTGGCA,-0.0544
14,GGCTCTTA,0.0283
15,CCTCTGAG,-0.141
16,CAGGTCCG,0.237
17,CGAGTTAC,-0.104
18,GTACCAAC,-0.00359
19,AGCGGTCC,0.327
20,ATTATACA,0.0217
21,AGTATTAC,0.0335
22,CTGATAGA,-0.0917
23,GCGGTGCC,0.387
24,GCTGACCA,-0.169
25,CGGCAATA,0.454

row,Sequence,PBM E-score
1,CGCCGCGA,0.289
2,AGAGTTAC,-0.241
3,CCACCGAA,0.117
4,ACCGCGGA,0.358
5,ACGGCGTA,0.0801
6,GTCCGCCA,0.4
7,ACTCGGCA,0.00054
8,CCAAGAGG,-0.138
9,ATCGATAA,-0.139
10,ATACACCA,-0.0712
11,CTCTTATC,-0.11
12,AAAGACCA,-0.216
13,AGTGTAAC,-0.175
14,AAGTCCTG,0.0166
15,CACCAACG,0.0702
16,ACCCTGTG,-0.19
17,CGCCACAC,0.0326
18,CGGCGTCC,0.277
19,CGACTCCA,-0.0871
20,AGGCCGAC,0.406
21,CTTGGGAC,-0.0832
22,ATTCCGTG,0.00715
